Drawing on PubChem BioAssay, this text covers growth inhibition and inhibition for 40 compounds.

Active and inactive are the calls of the source.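 The calls were made as follows, unless noted: active = growth inhibition above 50% at the single 2 µM test dose, taken to imply half-maximal potency below 2 µM; inactive = the rest.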

One assay is described as follows: antimalarial activity against Dd2 strain (AID 2302).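 Also: 0% = DMSO untreated growth and 100% = chloroquine plus artemisinin killed control.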 As to conditions: P. falciparum Dd2 in RBCs, LDH growth readout, 72 h; at 2 µM; hits give high values.
For `CCCCCCOc1ccccc1C(=O)NCCOc1ccc(Cl)cc1`, the growth inhibition is 37% (inactive).

In the case of `CCOc1ccc(C(Cc2ccccc2)NC(=O)c2cccnc2)cc1OCC` (stereo not given), the growth inhibition was 98% (active).

In the case of `c1ccc2[nH]c(-c3ccc(-c4ccc(CNC5CC5)cc4)s3)nc2c1`, the growth inhibition was 19% (inactive).

For the compound `Cn1nc(-c2ccccc2F)c2cc(C(=O)Nc3cccnc3)sc21`, the growth inhibition is 82% (active).

Consider `COc1c(Br)cc(Br)cc1-c1ccc(CN2C3CCCC2CCC3)[nH]1`, for which the growth inhibition was 83% (active).

Take `CC(=O)Nc1cccc(C(=O)Nc2cccc(-c3ccc(-c4nc5ccc(F)cc5[nH]4)s3)c2)c1`: the growth inhibition is 30% (inactive).

As to `O=C(/C=C/c1ccc(F)cc1)NC1CCC(CCN2CCCN(c3ccc(C(F)(F)F)cn3)CC2)CC1` (stereo not given), the growth inhibition was 13% (inactive).

With `CN(C)C(C)(C)CN(Cc1ccc(-c2ccc(C(F)(F)F)cc2)cc1)C(=O)Cn1c(CCc2cccc(F)c2F)nc(=O)c2ccccc21`, the growth inhibition is 67% (active).

In the case of `Cc1ccc(-c2nc(NC(=O)Nc3ccc(C(F)(F)F)cc3)sc2C)cc1Cl`, the growth inhibition was 86% (active).

Take `CN1CCC(NCc2cccc(-c3ccc(S(=O)(=O)NCCN4CCCC4)s3)c2)CC1`: the growth inhibition was 1% (inactive).

As for `O=c1cc(NCCCNCc2cc(Cl)cc(Cl)c2OCc2ccc(Cl)cc2)[nH]c2ccccc12`, the growth inhibition is 53% (active).

Turning to `CC1CCCN(c2ccc(NC(=O)c3cccs3)cc2[N+](=O)[O-])C1` (stereo not given), the growth inhibition was 96% (active).

For `CC(C)CCCC(C)(C)NC[C@@H](O)[C@H](Cc1ccccc1)NC(=O)c1cc(NC(C)C)cc(N2CCCCS2(=O)=O)c1`, the growth inhibition is 98% (active).

As for `C=CCc1cccc(C)c1OCCCON1C(N)=NC(N)=NC1(C)C`, the growth inhibition was 95% (active).

On to `CC(C)CC(=O)N(Cc1ccc(-c2ccc(CNC3Cc4ccccc4C3)cc2)cc1)C1CCNCC1`, for which the growth inhibition is 65% (active).

On to `Oc1ccccc1CN[C@@H]1CCCC[C@H]1NCc1ccccc1O`, for which the growth inhibition is 66% (active).

`C=CCN1C(=O)CN(S(=O)(=O)c2ccc(-n3nc(C)cc3C)cc2)C1=S`: the growth inhibition is -2% (inactive).

For the compound `O=C(/C=C/c1ccc(Cl)c(Cl)c1)NCCCCCCN1CCCN(C(=O)Nc2cccc(Cl)c2)CC1`, the growth inhibition was 2% (inactive).

As for `O=C(NC1CC1)c1ccc(N2CCCCN2CCc2ccccc2)c(C(F)(F)F)c1`, the growth inhibition is 84% (active).

On to `CC(C)(C)c1ccc(OCCCON2C(N)=NC(N)=NC2(C)C)c(C(C)(C)C)c1`, for which the growth inhibition was 97% (active).

`COc1ccc(-c2ccc(NC(=O)c3cccc(Cl)c3)cc2)cc1CN1CCC(O)CC1`: the growth inhibition is 12% (inactive).

Consider `CCN1CCN(c2cc(C)c3cc(NC(=O)c4cc(OC)cc(OC)c4)ccc3n2)CC1`, for which the growth inhibition was 90% (active).

On to `CSc1ccc2nccc(Nc3ccc(Oc4ccccc4)cc3)c2c1`, for which the growth inhibition was 68% (active).

With `Cc1cccc2[nH]c(-c3cccc(-c4cccc(CN5CCCC5CN)c4)c3)nc12` (stereo not given), the growth inhibition is 72% (active).

Take `COc1ccc(C(C(=O)NC2CCN(C[C@H](O)c3ccnc4ccc(OC)cc34)CC2)N2CCN(c3ccc(F)cc3)CC2)cc1` (stereo not given in full): the growth inhibition was 86% (active).

Turning to `CCCc1cn2c3c(cc(C(=O)N[C@@H](Cc4ccccc4)[C@H](O)CNC4CCOCC4)cc13)N(C)S(=O)(=O)CC2`, the growth inhibition was 98% (active).

On to `CCCNCc1ccc(-c2ccc(CN(Cc3cnc(C)cn3)C(=O)/C=C/c3ccccc3C)cc2)nc1`, for which the growth inhibition was 15% (inactive).

`Cn1cc(C2CCN(CCCCNC(=O)c3ccc(C(=O)Nc4ccc(C#N)cc4)cc3)CC2)c2ccccc21`: the growth inhibition was 58% (active).

As to `CCOc1ccnc(=O)[nH]1`, the growth inhibition is 95% (active).

Regarding `COc1nc2c(CCN3CCC(NCc4ccc5c(c4)NCCO5)CC3)c(Cl)cnc2cc1F`, the growth inhibition was 98% (active).

For the compound `O=C(/C=C/c1ccc(Cl)cc1)NCCCCCN1CCC(C(=O)Nc2cccc(Cl)c2)CC1`, the growth inhibition is -6% (inactive).

Take `Cc1nnc2c(NC(=O)NC3CCCC3)cc3ccc(-c4cccc(CN(C)C)c4)cc3n12`: the growth inhibition is 25% (inactive).

Take `CC(C)(C)c1ccc(NC(=O)c2ccc(CN3CCCN(CC4CCCCC4)CC3)cc2)cc1`: the growth inhibition is 64% (active).

As for `O=C(Nc1cccc(-c2cccc(-c3nc4ccc(F)cc4[nH]3)c2)c1)c1ccncc1`, the growth inhibition was 24% (inactive).

For `CC(=O)c1c(Nc2c(C)cc(C)cc2C)oc(C)cc1=O`, the growth inhibition was 83% (active).

Consider `O=C(NCCCCN1CCC(c2ccc(C(F)(F)F)cc2C(F)(F)F)CC1)c1ccc(NC(=O)c2ccc(Cl)cc2)cc1`, for which the growth inhibition is 59% (active).

Consider `O=C(N[C@@H](CC1CCCCC1)C(=O)NC1CCCc2ccccc21)c1ccc(O)c(-c2cccc(C(F)(F)F)c2)c1` (stereo not given in full), for which the growth inhibition was 99% (active).

For the compound `COc1ccc2ncc(F)c(CCN3CC[C@@H](CNCc4cc(C)c5c(c4)OCCO5)C3)c2n1`, the growth inhibition is 44% (inactive).

For `C#CCN(Cc1cc2c(=O)[nH]c(N)nc2cc1C)c1ccc(C(=O)N[C@@H](CCC(=O)O)C(=O)O)cc1`, the growth inhibition is 74% (active).

For the compound `COc1cc(Cc2cnc(N)nc2N)cc(OCCCOc2ccccc2)c1OC`, the growth inhibition was 2% (inactive).

A further assay is described as follows: human hepatoma cell viability loss – ATP luminescence, cytotoxicity control for P. falciparum antimalarial project, primary screen (AID 2303;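 active = inhibition above 50%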;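 also: 0% = DMSO wells and 100% = digitonin-killed cells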). Particulars: HepG2 viability, 24-48 h, at 10 µM, hits give high values.
As a reminder, the inhibition is the drop in the measured response relative to a control, in per cent. Regarding `CCCCCCOc1ccccc1C(=O)NCCOc1ccc(Cl)cc1`, the inhibition is 16% (inactive).

Consider `CCOc1ccc(C(Cc2ccccc2)NC(=O)c2cccnc2)cc1OCC` (stereo not given), for which the inhibition is -21% (inactive).

Consider `c1ccc2[nH]c(-c3ccc(-c4ccc(CNC5CC5)cc4)s3)nc2c1`, for which the inhibition is 25% (inactive).

In the case of `Cn1nc(-c2ccccc2F)c2cc(C(=O)Nc3cccnc3)sc21`, the inhibition was 5% (inactive).

With `COc1c(Br)cc(Br)cc1-c1ccc(CN2C3CCCC2CCC3)[nH]1`, the inhibition is 42% (inactive).

Regarding `CC(=O)Nc1cccc(C(=O)Nc2cccc(-c3ccc(-c4nc5ccc(F)cc5[nH]4)s3)c2)c1`, the inhibition is 88% (active).

As for `O=C(/C=C/c1ccc(F)cc1)NC1CCC(CCN2CCCN(c3ccc(C(F)(F)F)cn3)CC2)CC1` (stereo not given), the inhibition is 29% (inactive).

`CN(C)C(C)(C)CN(Cc1ccc(-c2ccc(C(F)(F)F)cc2)cc1)C(=O)Cn1c(CCc2cccc(F)c2F)nc(=O)c2ccccc21`: the inhibition was 64% (active).

As to `Cc1ccc(-c2nc(NC(=O)Nc3ccc(C(F)(F)F)cc3)sc2C)cc1Cl`, the inhibition is 29% (inactive).

For `CN1CCC(NCc2cccc(-c3ccc(S(=O)(=O)NCCN4CCCC4)s3)c2)CC1`, the inhibition is 10% (inactive).

For the compound `O=c1cc(NCCCNCc2cc(Cl)cc(Cl)c2OCc2ccc(Cl)cc2)[nH]c2ccccc12`, the inhibition was 6% (inactive).

For the compound `CC1CCCN(c2ccc(NC(=O)c3cccs3)cc2[N+](=O)[O-])C1` (stereo not given), the inhibition is 14% (inactive).

As to `CC(C)CCCC(C)(C)NC[C@@H](O)[C@H](Cc1ccccc1)NC(=O)c1cc(NC(C)C)cc(N2CCCCS2(=O)=O)c1`, the inhibition is 2% (inactive).

Consider `C=CCc1cccc(C)c1OCCCON1C(N)=NC(N)=NC1(C)C`, for which the inhibition is 65% (active).

`CC(C)CC(=O)N(Cc1ccc(-c2ccc(CNC3Cc4ccccc4C3)cc2)cc1)C1CCNCC1`: the inhibition was 20% (inactive).

Take `Oc1ccccc1CN[C@@H]1CCCC[C@H]1NCc1ccccc1O`: the inhibition is 53% (active).

Consider `C=CCN1C(=O)CN(S(=O)(=O)c2ccc(-n3nc(C)cc3C)cc2)C1=S`, for which the inhibition was 5% (inactive).

Regarding `O=C(/C=C/c1ccc(Cl)c(Cl)c1)NCCCCCCN1CCCN(C(=O)Nc2cccc(Cl)c2)CC1`, the inhibition was 26% (inactive).

Turning to `O=C(NC1CC1)c1ccc(N2CCCCN2CCc2ccccc2)c(C(F)(F)F)c1`, the inhibition was -9% (inactive).

Regarding `CC(C)(C)c1ccc(OCCCON2C(N)=NC(N)=NC2(C)C)c(C(C)(C)C)c1`, the inhibition was 64% (active).

For the compound `COc1ccc(-c2ccc(NC(=O)c3cccc(Cl)c3)cc2)cc1CN1CCC(O)CC1`, the inhibition was 15% (inactive).

As to `CCN1CCN(c2cc(C)c3cc(NC(=O)c4cc(OC)cc(OC)c4)ccc3n2)CC1`, the inhibition was 0% (inactive).

As to `CSc1ccc2nccc(Nc3ccc(Oc4ccccc4)cc3)c2c1`, the inhibition is 30% (inactive).

Take `Cc1cccc2[nH]c(-c3cccc(-c4cccc(CN5CCCC5CN)c4)c3)nc12` (stereo not given): the inhibition was 15% (inactive).

With `COc1ccc(C(C(=O)NC2CCN(C[C@H](O)c3ccnc4ccc(OC)cc34)CC2)N2CCN(c3ccc(F)cc3)CC2)cc1` (stereo not given in full), the inhibition was 16% (inactive).

On to `CCCc1cn2c3c(cc(C(=O)N[C@@H](Cc4ccccc4)[C@H](O)CNC4CCOCC4)cc13)N(C)S(=O)(=O)CC2`, for which the inhibition was 1% (inactive).

As to `CCCNCc1ccc(-c2ccc(CN(Cc3cnc(C)cn3)C(=O)/C=C/c3ccccc3C)cc2)nc1`, the inhibition was 7% (inactive).

In the case of `Cn1cc(C2CCN(CCCCNC(=O)c3ccc(C(=O)Nc4ccc(C#N)cc4)cc3)CC2)c2ccccc21`, the inhibition was 16% (inactive).

In the case of `CCOc1ccnc(=O)[nH]1`, the inhibition is -4% (inactive).

Take `COc1nc2c(CCN3CCC(NCc4ccc5c(c4)NCCO5)CC3)c(Cl)cnc2cc1F`: the inhibition is 23% (inactive).

As for `O=C(/C=C/c1ccc(Cl)cc1)NCCCCCN1CCC(C(=O)Nc2cccc(Cl)c2)CC1`, the inhibition was 22% (inactive).

With `Cc1nnc2c(NC(=O)NC3CCCC3)cc3ccc(-c4cccc(CN(C)C)c4)cc3n12`, the inhibition was 42% (inactive).

Consider `CC(C)(C)c1ccc(NC(=O)c2ccc(CN3CCCN(CC4CCCCC4)CC3)cc2)cc1`, for which the inhibition was 54% (active).

Take `O=C(Nc1cccc(-c2cccc(-c3nc4ccc(F)cc4[nH]3)c2)c1)c1ccncc1`: the inhibition is 28% (inactive).

With `CC(=O)c1c(Nc2c(C)cc(C)cc2C)oc(C)cc1=O`, the inhibition is 7% (inactive).

As to `O=C(NCCCCN1CCC(c2ccc(C(F)(F)F)cc2C(F)(F)F)CC1)c1ccc(NC(=O)c2ccc(Cl)cc2)cc1`, the inhibition is 4% (inactive).

With `O=C(N[C@@H](CC1CCCCC1)C(=O)NC1CCCc2ccccc21)c1ccc(O)c(-c2cccc(C(F)(F)F)c2)c1` (stereo not given in full), the inhibition is -4% (inactive).

As for `COc1ccc2ncc(F)c(CCN3CC[C@@H](CNCc4cc(C)c5c(c4)OCCO5)C3)c2n1`, the inhibition was 22% (inactive).

For the compound `C#CCN(Cc1cc2c(=O)[nH]c(N)nc2cc1C)c1ccc(C(=O)N[C@@H](CCC(=O)O)C(=O)O)cc1`, the inhibition is 28% (inactive).

For the compound `COc1cc(Cc2cnc(N)nc2N)cc(OCCCOc2ccccc2)c1OC`, the inhibition is 7% (inactive).
